Compounds with a hit are over-represented: about 0.11% of the library has one in this group of screens.
Ab BasE inh: BasE siderophore enzyme inhibitors, primary screen, biochemical, Acinetobacter baumannii ATCC 17978, fluorescence polarization; purified BasE, fluorescence polarization binding displacement; inhibition, % (concentration not given with the values); 0.1% of 84,000 active; AID 485350, 2010;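 also: 0% = negative plate control signal and 100% = positive plate control signal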
Sa helicase inh: inhibitors of S. aureus replicative helicase, primary screen, biochemical, fluorescence unwinding readout. replicative DNA helicase (DnaC/DnaB), Staphylococcus aureus. purified S. aureus helicase, fluorescence unwinding assay. inhibition, % (no concentration beside the values). 0.05% of 120,000 active. AID 485395, 2010;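 also: 0% = mean of negative control wells and 100% = mean of positive control wells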
* = called active by the depositor. Rule as the data show it: active = inhibition above about 25% (passing the limit was not always enough); inactive = the rest.

SMILES	Ab BasE inh	Sa helicase inh
CC(C)c1ccc(O)cc1	10	-11
O=S(=O)(c1ccc(O)cc1)c1ccc(O)cc1	66*	4
Cc1nn(Cc2ccccc2Cl)c(C)c1C(=O)n1nnc2ccccc21	1	17

Screens deposited in PubChem by ICCB-Longwood Screening Facility, Harvard Medical School.
